In PubChem BioAssay:
Measured potencies and affinities stand elsewhere. Activity calls are given as the source filed them. How the calls were made is not given here.

Assay: IOSE-T80 ovarian epithelial cell cytotoxicity, dose response, cytotoxicity control for PAX8 inhibitor project, plate reader, dry powder samples (AID 743045);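 further: more negative values mean more cell killing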
Conditions: IOSE-T80 ovarian epithelial cells; series mostly up to 35 µM

| Compound | outcome |
| --- | --- |
| C[C@@H]1CN([C@H](C)CO)C(=O)c2cc(NC(=O)Nc3ccc(F)cc3)ccc2O[C@@H](C)CCCCO[C@@H]1CN(C)Cc1ccc2c(c1)OCO2 | inactive |
| Cc1noc(C)c1S(=O)(=O)N(C)C[C@@H]1OCCCC[C@H](C)Oc2ccc(NS(=O)(=O)c3ccc(Cl)cc3)cc2C(=O)N([C@H](C)CO)C[C@@H]1C | inactive |
| C[C@@H]1CCCCO[C@@H](CN(C)C(=O)Nc2cccc3ccccc23)[C@H](C)CN([C@H](C)CO)C(=O)c2cc(NS(=O)(=O)c3ccccc3)ccc2O1 | inactive |
| COc1ccc(NC(=O)Nc2ccc3c(c2)C(=O)N([C@@H](C)CO)C[C@@H](C)[C@@H](CN(C)CC2CCCCC2)OCCCC[C@@H](C)O3)cc1 | inactive |
| C[C@H]1CN([C@@H](C)CO)C(=O)c2cc(NS(=O)(=O)c3ccccc3)ccc2O[C@@H]1CN(C)Cc1ccc(Oc2ccccc2)cc1 | inactive |
| C[C@@H]1CN([C@@H](C)CO)C(=O)Cc2cc(NC(=O)CCC(F)(F)F)ccc2O[C@H]1CN(C)Cc1ccc(-c2ccccc2)cc1 | inactive |
| CCCNC(=O)Nc1ccc2c(c1)OC[C@H](C)N(Cc1ccc(-c3ccccn3)cc1)C[C@@H](C)[C@@H](OC)CN(C)C2=O | inactive |
| O=S(=O)(c1ccccc1F)N1CC[C@@H]2[C@@H](CO)Nc3ccc(C4=CCCCC4)cc3[C@@H]21 | inactive |
| CN1c2ccc(-c3cccc(F)c3)cc2[C@@H]2[C@@H](CCN2C(=O)Cc2ccccc2)[C@@H]1CO | inactive |
| C[C@H](CO)N1C[C@H](C)[C@@H](CN(C)S(=O)(=O)c2ccc(Cl)cc2)OCCCC[C@H](C)Oc2ccc(NS(=O)(=O)c3ccc(Cl)cc3)cc2C1=O | inactive |
| C[C@@H]1CN([C@H](C)CO)C(=O)Cc2cc(NC(=O)Nc3ccc(F)cc3)ccc2O[C@H]1CN(C)Cc1ccc(Cl)c(Cl)c1 | inactive |
| C[C@@H]1CCCCO[C@H](CN(C)Cc2ccc(C(F)(F)F)cc2)[C@H](C)CN([C@H](C)CO)C(=O)c2cc(NS(=O)(=O)c3cccs3)ccc2O1 | inactive |
| O=C(C[C@H]1CC[C@H]2[C@@H](COC[C@@H](O)CN2Cc2ccc(Oc3ccccc3)cc2)O1)N1CCCCC1 | inactive |
| C[C@@H]1CCCCO[C@H](CN(C)Cc2ccc(C(F)(F)F)cc2)[C@H](C)CN([C@@H](C)CO)C(=O)c2cc(NS(=O)(=O)c3cccs3)ccc2O1 | inactive |
| C[C@@H]1CCCCO[C@@H](CN(C)Cc2ccc(C(F)(F)F)cc2)[C@@H](C)CN([C@@H](C)CO)C(=O)c2cc(NS(=O)(=O)c3ccccc3)ccc2O1 | inactive |
| C[C@@H]1CCCCO[C@@H](CN(C)Cc2ccc(C(F)(F)F)cc2)[C@@H](C)CN([C@@H](C)CO)C(=O)c2cc(NS(=O)(=O)c3ccc(F)cc3)ccc2O1 | inactive |
| COc1ccc(NC(=O)Nc2ccc3c(c2)CC(=O)N([C@H](C)CO)C[C@@H](C)[C@@H](CN(C)Cc2ccc(Oc4ccccc4)cc2)O3)cc1 | inactive |
| C[C@@H]1CCCCO[C@H](CN(C)Cc2ccc(Cl)c(Cl)c2)[C@H](C)CN([C@@H](C)CO)C(=O)c2cc(NC(=O)Nc3ccccc3)ccc2O1 | inactive |
| O=C(Nc1ccc(Cl)c(Cl)c1)N[C@@H]1CC[C@H](CCn2cc(C3CCCCC3)nn2)O[C@H]1CO | inactive |
| C[C@@H]1CN([C@H](C)CO)S(=O)(=O)c2ccc(C#CC3CCCC3)cc2O[C@@H]1CN(C)C(=O)Cc1ccncc1 | inactive |
| C[C@@H]1CCCCO[C@H](CN(C)Cc2ccc(C(F)(F)F)cc2)[C@H](C)CN([C@H](C)CO)C(=O)c2cc(NS(=O)(=O)c3ccccc3)ccc2O1 | inactive |
| COc1cccc(S(=O)(=O)N2CC[C@H]3[C@@H](CO)N(C)c4ccc(C#Cc5ccc(F)cc5)cc4[C@H]32)c1 | inactive |
